Test results taken from PubChem BioAssay (NCI).
This is part of a sample that, as a whole, favours compounds with a hit. Of some 79,000 tested, about 15% had one in any assay. Values without a mark were called inactive. Activity calls are given as the source filed them. Cut-off read from the data, not from the text of the source: active = growth inhibition above about 70%; inactive = the rest.

Legend:
[1] = NCI Yeast Anticancer Drug Screen. Data for the rad50 strain (AID 155);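 note: 0% = growth of vehicle-only cultures of the same strain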; conditions: S. cerevisiae rad50 strain growth inhibition, stronger effect = higher value
Method in brief: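 Inhibition values express reduced yeast growth in compound-treated cultures relative to vehicle-treated controls.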

[2] = NCI Yeast Anticancer Drug Screen. Data for the mec2-1 strain (AID 157); conditions: S. cerevisiae mec2-1 strain, stronger effect = higher value
Method in brief: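 Mutant yeast (mec2-1) grown with compound; growth inhibition relative to vehicle control reported.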

[3] = NCI Yeast Anticancer Drug Screen. Data for the sgs1 mgt1 strain (AID 161);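 note: 0% = growth of cultures given vehicle only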; conditions: S. cerevisiae sgs1 mgt1 strain, stronger effect = higher value
Method in brief: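 This yeast growth screen uses a strain with defined DNA-repair lesions; compound-treated growth is compared with vehicle-treated growth.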

[4] = NCI Yeast Anticancer Drug Screen. Data for the cln2 rad14 strain (AID 165);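 note: 0% = growth equal to vehicle treated cultures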; conditions: S. cerevisiae cln2 rad14 strain, stronger effect = higher value
Method in brief: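 Readout is yeast growth inhibition versus vehicle-treated controls, using a strain with cln2 and rad14 alterations exposed to compound.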

[5] = NCI Yeast Anticancer Drug Screen. Data for the bub3 strain (AID 167); conditions: S. cerevisiae bub3 mutant strain, stronger effect = higher value
Method in brief: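 Steps: expose the mutant yeast strain to compound; grow alongside vehicle-treated cultures; measure growth; express inhibition against the vehicle cultures.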

[6] = NCI Yeast Anticancer Drug Screen. Data for the mlh1 rad18 strain (AID 175); conditions: S. cerevisiae mlh1 rad18 strain growth inhibition, stronger effect = higher value
Method in brief: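 Genetically defined yeast (DNA repair-deficient) exposed to compounds; growth inhibition determined relative to vehicle.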

[7] = at 5.0 µM (retest, dose inferred, filed as 0.5)
[8] = at 50.0 µM (retest, dose inferred, filed as 5.0)

SMILES | growth inhibition [1, 7] [%] | growth inhibition [1, 8] | growth inhibition ([1]; at 50.0 µM) | growth inhibition [2, 7] [%] | growth inhibition [2, 8] | growth inhibition ([2]; at 50.0 µM) | growth inhibition [3, 7] | growth inhibition [3, 8] | growth inhibition ([3]; at 50.0 µM) | growth inhibition [4, 7] [%] | growth inhibition [4, 8] | growth inhibition ([4]; at 50.0 µM) | growth inhibition [5, 7] [%] | growth inhibition [5, 8] | growth inhibition ([5]; at 50.0 µM) | growth inhibition [6, 7] [%] | growth inhibition [6, 8] | growth inhibition ([6]; at 50.0 µM)
Cn1cc(/C=C/[N+](=O)[O-])c2ccc(OCc3ccccc3)cc21 | 2 | -6% | 4.75% | -3 | -7% | 37% | 4% | 4% | 10.2% | 10 | 54% | 17.5% | 14 | 34% | 76.3% (active) | 3 | 11% | 16.9%
Nc1cc2c(c[n+](CCCCCCCCCC[n+]3cc4c5ccccc5c(N)cc4c4ccccc43)c3ccccc23)c2ccccc12 | 20 | 94% (active) | 88% (active) | 36 | 96% (active) | 91.8% (active) | 56% | 95% (active) | 85% (active) | 16 | 92% (active) | 87.8% (active) | 58 | 95% (active) | 81% (active) | 63 | 95% (active) | 83.6% (active)
C[N+](C)([O-])CCOc1cc2c(c3ccccc13)-c1ccccc1C2=O | 1 | 63% | 83.8% (active) | -1 | 7% | -4.3% | -4% | 19% | -8.2% | -5 | 5% | 13% | -5 | 4% | 0.15% | 1 | 13% | 16.9%
Oc1c(Cl)cc(Cl)c2cccnc12 | 56 | 96% (active) | 98.8% (active) | 31 | 98% (active) | 99.2% (active) | 21% | 99% (active) | 97.7% (active) | 27 | 98% (active) | 98.2% (active) | 64 | 97% (active) | 98.5% (active) | 43 | 98% (active) | 99% (active)
CC(=Nc1ccc(N(C)C)cc1)c1ccccc1 | -8 | 60% | 69.7% | -11 | 78% (active) | 54.8% | -5% | 70% (active) | 46% | -26 | 53% | 45.4% | -15 | 88% (active) | 71.7% (active) | -15 | 78% (active) | 71% (active)
C#CC(NCCC(C)CC(C)(C)C)C(C)C (configuration not stated) | -4 | -62% | 83.3% (active) | 2 | -31% | 36.2% | -3% | -22% | 87.7% (active) | -2 | -14% | 21.4% | -14 | -68% | 29.6% | -3 | -43% | 65.2%
CN(C)CC(CN(C)C)C(=O)c1ccc(Oc2ccc(Cl)c(Cl)c2)cc1 | 18 | 96% (active) | 93.9% (active) | 8 | 97% (active) | 96.8% (active) | 29% | 98% (active) | 96.7% (active) | 4 | 95% (active) | 93.5% (active) | 6 | 98% (active) | 94.8% (active) | 21 | 96% (active) | 96.3% (active)
CC(=O)Nc1ccc(/S(=N\S(=O)(=O)c2ccc(C)cc2)c2ccc(NC(C)=O)cn2)cc1 (configuration not stated) | 0 | 6% | 37% | -2 | 1% | 4.8% | 0% | 4% | 0.7% | -8 | 3% | 73.3% (active) | -3 | 0% | -1.75% | -2 | 7% | -15.1%
NC(N)=N/N=C/c1ccc([N+](=O)[O-])o1 | 11 | 22% | 66% | 4 | 13% | 49% | 3% | 16% | 70.2% (active) | 3 | 7% | 25.2% | 6 | 39% | 28.7% | 10 | 23% | 61.4%
ClCc1nnc2n1-c1ccc(Cl)cc1SC2 | 3 | 68% | 12.4% | 0 | 64% | 25.9% | -21% | 66% | 35.3% | 13 | 88% (active) | 6.15% | 3 | 92% (active) | 20.9% | -20 | 87% (active) | 24.1%
Cc1ccc(C)c(NC(=O)CCC(=O)C(C#N)c2cccc3ccccc23)c1 (configuration not stated) | -22 | 10% | -25.4% | 3 | 11% | 14.4% | -12% | -4% | 15.9% | -6 | 8% | -23.5% | -5 | 5% | 10.3% | 1 | 3% | 20.6%
Nc1ccccc1OCC(O)CN1CCN(Cc2ccccc2)CC1 (configuration not stated) | -7 | 23% | 72.1% (active) | -4 | 15% | 41% | -11% | 42% | 75.6% (active) | -4 | 17% | 16% | -1 | 9% | 23.9% | 14 | 55% | 22.5%
Cc1ccc(S(=O)(=O)N2CCN3C(=O)c4ccccc4C32c2ccc(F)cc2)cc1 (configuration not stated) | 20 | 95% (active) | 31.8% | 17 | 96% (active) | 26.3% | 88% (active) | 99% (active) | 63.2% | 28 | 98% (active) | 22.9% | 37 | 98% (active) | 50.7% | 30 | 96% (active) | 29.2%
CCOC1=C(NC(C)=O)C(=O)c2ccccc2C1=O | 5 | 97% (active) | 99% (active) | -7 | 97% (active) | 85.9% (active) | -2% | 98% (active) | 97.3% (active) | 60 | 97% (active) | 83.3% (active) | 8 | 97% (active) | 94.7% (active) | 2 | 98% (active) | 97.7% (active)
O=[N+]([O-])C1C(c2ccccc2)CC=CC1N1CCCC1 (configuration not stated) | 2 | 97% (active) | 98.5% (active) | 15 | 95% (active) | 98% (active) | 17% | 97% (active) | 98% (active) | -2 | 85% (active) | 93.9% (active) | -3 | 95% (active) | 97.3% (active) | 7 | 98% (active) | 98.2% (active)
CCC(=O)OCN1C(=O)C=CC1=O | 11 | 99% (active) | 99% (active) | 3 | 100% (active) | 99.3% (active) | -4% | 100% (active) | 99.2% (active) | 14 | 99% (active) | 98.9% (active) | 10 | 100% (active) | 99.3% (active) | 20 | 99% (active) | 99% (active)
O=C(C[n+]1ccc2ccccc2c1)c1ccc(-c2ccccc2)cc1 | -5 | 97% (active) | 98.2% (active) | -2 | 98% (active) | 97.8% (active) | -3% | 97% (active) | 98% (active) | -4 | 96% (active) | 96.8% (active) | -5 | 98% (active) | 98.5% (active) | -7 | 98% (active) | 97.8% (active)
C/C(=N\NC(=S)N(C)CCN(C)C(=S)N/N=C(\C)c1ccccn1)c1ccccn1 | -8 | 99% (active) | 97.5% (active) | -5 | 99% (active) | 97.2% (active) | -3% | 99% (active) | 97.8% (active) | 4 | 99% (active) | 95.8% (active) | -10 | 99% (active) | 97% (active) | 20 | 99% (active) | 96.7% (active)
CCOC(=O)NCCCc1ccc2oc3ccccc3c2c1 | -1 | 97% (active) | 81.6% (active) | -3 | 98% (active) | 19.6% | -3% | 97% (active) | 90.8% (active) | 1 | 95% (active) | -12.7% | 9 | 98% (active) | 19.8% | -1 | 97% (active) | 57.9%
